# According to ChEMBL document CHEMBL4513216, “Probing the Open Global Health Chemical Diversity Library for Multistage-Active Starting Points for Next-Generation Antimalarials” (ACS Infect Dis, 2020):
# Screen size: about 69,000 compounds; about 8,600 (12%) showed an effect of 50% or more. The full list was thinned out, with strong results kept by preference.
# Tested on: Plasmodium berghei
# Experiment: Screen against P. berghei liver stage (PbLuc), transformed with Luciferase, at 10uM
# Format: functional, HepG2
# Details: tested at 10 uM
row,SMILES,INHIBITION [%]
1,Cc1noc(C2CCN(C(=O)c3ccc(C(F)(F)F)nc3)CC2)n1,-34.025
2,CC1(C)CN(C(=O)c2occc2COc2cccc(C#N)c2)CCO1,-10.8
3,COc1ccccc1CN(CC1CCCO1)C(=O)c1ccc(F)cn1 (centres undefined),5.23
4,CO[C@H]1CCN(Cc2c(C)noc2C)[C@@H]2CN(Cc3cccnc3)C[C@H]12,28.5
5,CCn1cc2c(n1)CN(S(=O)(=O)c1cn(C)cn1)CC2COC (centres undefined),-18.5
6,Cc1ncsc1C(=O)N(C)Cc1ccsc1,-23.955
7,CCn1ncc2c(C(F)F)cc(-c3ccn(C)n3)nc21,8.05
8,CN(CCNC(=O)NCc1ccsc1)C1CCCC1,-43.5
9,CC(C)n1cnnc1C1CCCN(S(=O)(=O)CCCF)C1 (centres undefined),39.7
10,COc1c(NS(=O)(=O)c2ccc(C)c(C)c2)c(C)nn1C,51.1
11,CCN(CC)C(=O)c1ccc(CNc2cncc(-n3cccn3)n2)cc1,29.4
12,Cc1nn(-c2ccccc2)c2c1C(c1ccc(C(=O)O)cc1)CC(=O)N2 (centres undefined),32.7
13,O=C(c1ccccc1)N1CCN(C2CCc3ccc(F)cc32)CC1 (centres undefined),49.4
14,Cn1c(C(=O)NC2CCCC2)nc2c1CCN(Cc1ccccc1)C2,-18.5
15,CCN(CCNC(=O)c1ccccc1Br)C1CC1,-2.42
16,CC(C)CS(=O)(=O)CC(=O)N1CCCC1c1noc(C2CC2)n1 (centres undefined),29
17,CC(=O)N1CC[C@H]2[C@H](C[C@@H](CN3CCCC3)N2c2nccs2)C1,0.71
18,Fc1cnc(N2CCOC3(CCN(Cc4cccs4)CC3)C2)nc1,48.4
19,Cc1[nH]/c(=N\C(=O)c2csc(NC3CC3)n2)sc1C,77.9
20,Cc1cc(C(=O)NCC(F)(F)F)c2c(C3CCNCC3)noc2n1,64
21,Cc1ccc(OCCNC(=O)C(C)n2cncn2)cc1 (centres undefined),8.47
22,O=C1N(C2CCOCC2)CCCC12CCN(c1ncccc1Cl)C2 (centres undefined),12

row,SMILES,INHIBITION [%]
1,CCc1ncc(CNC2CC(=O)N(CCc3cccc(Cl)c3)C2)cn1 (centres undefined),-11.5
2,CCn1c(SCC(=O)N2CCOCC2)nc2cc(C)[nH]c2c1=O,2.69
3,CC(O)CN(C)C(=O)CCNC(=O)OC(C)(C)C (centres undefined),44.9
4,CC(C)(C)c1oc(C(N)=O)cc1CN1CCCCC(N)C1 (centres undefined),51.8
5,Cc1cc(C)c(CNC(=O)N2CCN(c3ccncc3)CC2)c(=O)[nH]1,-21.45
6,CC[C@H](C)[C@@H](CO)NC(C)Cc1ccc(Cl)cc1 (some centres undefined),71.2
7,c1ccc(-c2cnc(CNC3CCCN(c4cccnn4)C3)o2)cc1 (centres undefined),51.2
8,O=C1COC2(CCN(C(=O)c3ccoc3)CC2)CN1Cc1ccccn1,-33.9
9,CSCc1cccc(S(=O)(=O)N2CCCCC2)c1,37.5
10,N#Cc1ccc(NCCCN2C(=O)COc3ccccc32)nc1,15.3
11,FC(F)Oc1ccccc1CNCc1cc(Br)c2c(c1)OCO2,58.6
12,CN(C)c1nc(N)nc(CN2CCCC(c3ccccc3)CC2)n1 (centres undefined),57.8
13,CCC(C(=O)Nc1ccc2nc(C)oc2c1)N1CCCC1=O (centres undefined),71.2
14,Cc1ncsc1C(=O)NCCNC(=O)Cc1cccc(F)c1,-89.6
15,CC(C)(C)c1cccc(OCC(=O)NS(=O)(=O)c2cccnc2)c1,0.1
16,Cc1nn(C)c(C)c1C1CCCN1C(=O)CCNS(C)(=O)=O (centres undefined),-37.7
17,O=C(NCC1CC1)C1=NOC2(CCN(Cc3ccsc3)C2)C1 (centres undefined),38.5
18,COc1cccc2c(C)c(C(=O)N3CCNCC3C(N)=O)[nH]c12 (centres undefined),24.35
19,O=C(O)c1ccccc1CN1CCOC(CCc2ccncn2)C1 (centres undefined),20.8
20,Cn1cccc1C(=O)N1C[C@H]2CN(Cc3cccs3)C[C@H]2C1,14.9
21,CN(CC(N)=O)C(=O)C1Cc2cc(Cl)ccc2O1 (centres undefined),-5.64
22,Cn1cccc1C(=O)N1C[C@@H](OCc2ccncc2)[C@@H]2OCCC[C@@H]21,42.5

row,SMILES,INHIBITION [%]
1,CSCC(=O)N1CCCCC1Cn1cc(C)cn1 (centres undefined),-5.25
2,NC(CC1CCCC1)c1ccccc1 (centres undefined),62.2
3,c1ccc(OCc2noc(CN3CCC(N4CCSCC4)CC3)n2)cc1,79.5
4,Clc1ccc(CN(CCN2CCOCC2)Cc2cccnc2)c(Cl)c1,-49.4
5,O=C1Nc2ccccc2CNC12CCN(CC1CCCC1)CC2,30
6,C=c1ccoc1=C1NN=C(CNC2CCCN(c3cccnn3)C2)O1 (centres undefined),56.05
7,CC1CCCCN1C(=O)c1nc2c(n1C(C)C)CCN(C(=O)C1CC1)C2 (centres undefined),-0.554
8,CC(C)(C)c1oc(C(N)=O)cc1CN1CCCCC1CN1CCOCC1 (centres undefined),48.5
9,Cc1nnc([C@@]23CCO[C@@H]2CCN(Cc2scnc2C)C3)o1,10.4
10,C[C@@H]1CN(c2ccc(Cl)cn2)C[C@]1(C)O,4.161
11,COc1c(CNCc2cccc(CN(C)C)c2)c(C)nn1C,35.3
12,Cc1nc(CN2CCCC(NCCCc3ccccc3)C2)no1 (centres undefined),-7.31
13,CC(C)(O)CCc1ccc(C(=O)N2CCN(CC(F)(F)F)CC2)cc1,52.6
14,O=C(CCn1cc(Cl)cn1)N1C[C@H]2CC[C@@H](C1)N(Cc1ccccn1)C2,-29.1
15,CCn1cc(-n2cc3nc(N4CCOCC4)[nH]cc-3c2=O)cn1,-37.9
16,Cc1ccc(C(CNCc2cccn2C)N2CCOCC2)s1 (centres undefined),38
17,O=C(CN1CCOCC1)N1CCN(C2CCc3ccc(F)cc32)CC1 (centres undefined),54.4
18,CCNc1ncc(C(=O)N2Cc3nc(C)[nH]c(=O)c3C2)cn1,6.94
19,CC(Oc1ccc2c(c1)OCO2)C(=O)N1CCC(N2CCCC2)CC1 (centres undefined),-5.22
20,N#Cc1cnc(NCCCN2C(=O)COc3ccccc32)c(Cl)c1,-66.9
21,Cc1cnc(CNC(=O)N(CCCO)C2CCc3ccccc32)s1 (centres undefined),38.5
22,CNc1nc(C(=O)N2CCN(c3ccc(Cl)c(Cl)c3)CC2)cs1,86.6

row,SMILES,INHIBITION [%]
1,Cn1c(C(=O)NC2CC2)nc2c1CCN(c1ncccn1)C2,21.6
2,CCN1CCC(NC(=O)Cc2csc(C(C)(C)C)n2)CC1,50.5
3,COc1cccc(C(C)Nc2ncnc3c2NC(=O)CN3)c1 (centres undefined),45.8
4,CN(CCc1ccccc1)c1cnn(CC2COCCO2)c(=O)c1 (centres undefined),-42.8
5,COCCn1cc2c(n1)C(CNCc1nccs1)OCC2 (centres undefined),26.3
6,c1cnnc(N2CCCC(NCc3cccc4c3OCCO4)C2)c1 (centres undefined),-12.2
7,O=C(NCCN1C(=O)c2ccccc2C1=O)c1scnc1Cl,19.4
8,CN(C)CC1(O)CCN(C(=O)Cc2ccc(Cl)c(Cl)c2)C1 (centres undefined),39.1
9,Cc1nn(C)c(N2CCOCC2)c1CNC1CCN(C2CC2)CC1,-21.7
10,CN(Cc1nc(-c2ccco2)no1)C1CCCN(c2cccnn2)C1 (centres undefined),20.1
11,Cc1ccc(S(=O)(=O)Nc2cnn(C3CCOCC3)c2)cc1C,-52.5
12,O=C1CC(NCc2ccncc2)CN1CCc1cccc(Cl)c1 (centres undefined),44.8
13,CC(C)c1nc(C2CCCN(C(=O)CCCn3cccn3)C2)no1 (centres undefined),-29.8
14,O=C([C@@H]1Cc2[nH]cnc2CN1Cc1cc2ccccc2o1)N1CCCC1,-67.6
15,NC(CC1CCCC1)c1ccc(Oc2ccccc2)cc1 (centres undefined),80.1
16,O=C1CC(NCc2ccccn2)CN1CCc1ccc(F)cc1 (centres undefined),17.8
17,CN1CCN(C(=O)c2ncn3c2CN(C)S(=O)(=O)c2ccccc2-3)CC1,-79.8
18,CNC(=O)C1Cn2ccnc2C2(CCN(Cc3cccs3)CC2)O1 (centres undefined),46.2
19,CCOC(=O)[C@]12CCCN(Cc3ccsc3)C[C@H]1CN(CCOC)C2,-74.6
20,CCn1cncc1C1CC(=O)Nc2c1c(C)nn2-c1ccc(C)cc1 (centres undefined),42
21,COc1cc(NC2CCCN(c3ncccc3C#N)C2)cc(OC)c1 (centres undefined),42.1
22,CC(C)c1nc(C2CCCN2C(=O)c2ccc3nncn3c2)no1 (centres undefined),5.11

row,SMILES,INHIBITION [%]
1,Cc1noc(C(C)N2CCN(Cc3nnc(C4CC4)o3)CC2)n1 (centres undefined),-19.6
2,COCCCC1(C(=O)O)CCCN(Cc2ccccc2C)C1 (centres undefined),14.9
3,CC[C@H](C)[C@H](NC(=O)c1ccc(-n2cnnn2)cc1)C(=O)OC,61.2
4,COC(=O)c1sccc1S(=O)(=O)N1CCC(Oc2cnccn2)CC1,53.7
5,O=C(c1cnn2c1OCCC2)N1CCC2(CC1)OCCO2,-14.2
6,CN(C)c1ncnc2c1CCN(S(=O)(=O)c1ccccc1C(F)(F)F)C2,30.3
7,CCOc1ncccc1NC(=O)c1ccc(C(C)=O)s1,7.24
8,CCCn1nc(C)c(CN2CC3(CCOC3)CCC2=O)c1C (centres undefined),64.5
9,CCC(C(=O)Nc1ccc2cn(CC)nc2c1)N1CCCC1=O (centres undefined),54.5
10,Cn1ccnc1-c1cccc(NC(=O)NCCCO)c1,10
11,Cc1ncsc1CN1C[C@@H]2COC[C@]2(C(=O)NC(C)C)C1,18.6
12,CN(C)c1ncnc2c1CCN(C(=O)c1sccc1S(N)(=O)=O)C2,-9.18
13,O=C(c1cn(-c2cccc(Cl)c2F)nn1)N1CCCSCC1,-134
14,CNc1nc(C(=O)N2C[C@@H]3CC[C@H]2CN(S(C)(=O)=O)C3)cs1,7.1
15,Cc1cnn(C2CN(CCOc3ccccc3C#N)C2)c1,58.8
16,COC(C)(C)CNC(=O)c1cn(-c2cccc(Cl)c2F)nn1,18.7
17,NC(=O)C(NC1CCN(CC2CCCCC2)CC1)c1ccccc1 (centres undefined),-139
18,CN(Cc1ccoc1)c1ccc(-c2nccn2C)nn1,-120
19,Cc1nc(NCc2cccnc2)c2c(n1)c(C)nn2C,1.81
20,CN(C(=O)c1cccc(NCC(=O)O)c1)C(C1CC1)C1CC1,44.8
21,O=C(N1CCCO1)[C@@]12CCO[C@@H]1CCN(C1CCCCC1)C2,13
